Experimental data published in PubChem BioAssay AID1159580 (chemical genetic matrix, 2015).
In all, about 5,500 compounds went through this assay and about 2,000 (36%) were called active. Roughly 18% stayed inconclusive and do not appear here. No stated cut-off is given here; in the data, active means normalized growth mostly below about 0.91 (no sharp cut-off); inconclusive means no clear call, values can overlap the other calls; inactive means mostly above about 0.92. This is one part of the list.

Test: chemical genetic growth profiling, strain panel (AID 1159580);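 further: tested at 20 µM; growth read once vehicle control cultures reached saturation at 30 °C; 1 = growth at the plate median or of vehicle wells; lower values mean less growth of the strain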
Settings: S. cerevisiae deletion strains, growth OD

Measured: normalized growth

NCC#Cc1ccccc1
inactive: locus YAL013W, strain DEP1, hits give low values 1.04 | locus YAL040C, strain CLN3, hits give low values 0.989 | locus YCL061C, strain MRC1 (second series), hits give low values 1.01 | locus YDR150W, strain NUM1, hits give low values 1.02 | locus YDR363W, strain ESC2, hits give low values 1.02 | locus YER002W, strain NOP16, hits give low values 1 | locus YGR229C, strain SMI1, hits give low values 1.07 | locus YMR263W, strain SAP30, hits give low values 1 | locus YMR307W, strain GAS1, hits give low values 1.01 | locus YNL128W, strain TEP1, hits give low values 1.01 | locus YNL153C, strain GIM3, hits give low values 1.15 | locus YNL175C, strain NOP13, hits give low values 1.01 | locus YNL197C, strain WHI3, hits give low values 1.01 | locus YNL224C, strain SQS1, hits give low values 1.01 | locus YOR083W, strain WHI5 (second series), hits give low values 1.01 | locus YPL055C, strain LGE1, hits give low values 1.04
